{"source": "PubChem BioAssay AID652105", "about": "(National Center for Advancing Translational Sciences (NCATS), 2013)", "note": "Hit rate of the full screen: of about 330,000 compounds, about 4,100 (1.2%) were called active. Roughly 2% stayed inconclusive and do not appear here. Only a selection was taken, and actives are over-represented in it overall. Values without a mark were called inactive. Rule for the calls: active = max response of -50% or lower; inconclusive = between -30% and -50%; inactive = -30% or higher. % is set by controls: 0 for no effect and ±100 for the full control effect.", "data": [{"target": "Phosphatidylinositol 5-phosphate 4-kinase type-2 alpha (Homo sapiens) (UniProt P48426)", "sequence (P48426 whole entry, looked up)": "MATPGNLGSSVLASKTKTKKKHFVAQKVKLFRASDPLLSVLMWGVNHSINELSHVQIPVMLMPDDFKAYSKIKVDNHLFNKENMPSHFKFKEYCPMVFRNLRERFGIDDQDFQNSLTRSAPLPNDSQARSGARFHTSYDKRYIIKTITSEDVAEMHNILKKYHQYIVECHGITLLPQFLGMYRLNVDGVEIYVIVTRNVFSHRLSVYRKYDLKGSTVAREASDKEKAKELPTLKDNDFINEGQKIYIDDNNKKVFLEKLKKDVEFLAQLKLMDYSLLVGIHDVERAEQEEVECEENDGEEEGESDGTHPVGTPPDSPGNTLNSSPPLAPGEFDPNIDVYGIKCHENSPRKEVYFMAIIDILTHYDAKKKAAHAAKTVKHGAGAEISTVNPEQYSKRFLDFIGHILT", "test": "qHTS for Inhibitors of phosphatidylinositol 5-phosphate 4-kinase (PI5P4K); note: value at the top dose of about 77 µM", "conditions": "PI5P4Kalpha enzyme, ADP-Glo luminescence, 60 min; stronger effect = lower value", "outline": "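Enzyme plus substrate dispensed, test compounds pinned in, then ATP (5 microM final) added. After 60 min at RT, ADP-Glo reagent 1 for 45 min and reagent 2 for 30 min preceded luminescence imaging.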", "values": [{"smiles": "COc1ccc(OC)c(CN2C(=O)CCC2(C)c2nnnn2Cc2ccccc2)c1", "note": "(configuration not stated)", "max response": "2.57%"}, {"smiles": "CN(C)C(=O)c1cccc(-c2cnc3sc(NCc4ccc5c(c4)OCO5)nn23)c1", "max response": "-16.9%"}, {"smiles": "O=[N+]([O-])c1ccc(N2CCOCC2)cc1", "max response": "2.48%"}, {"smiles": "COC(=O)C1=C(C)N(C)C(=O)NC1c1ccc([N+](=O)[O-])o1", "note": "(configuration not stated)", "max response": "-6.27%"}, {"smiles": "CCCCNC(=O)C[C@@H]1C[C@@]2(C(=O)OCC)CCC=C2N(Cc2ccco2)C1=O", "max response": "-0.539%"}, {"smiles": "O=C(COC(=O)c1ccccc1O)NCc1ccco1", "max response": "-51.6% (active)"}, {"smiles": "CC(=O)NCC(=O)N(Cc1ccco1)C1(C(=O)NC2CCCC2)CCCCC1", "max response": "1.69%"}, {"smiles": "C[C@H](CO)N1C[C@H](C)[C@H](CN(C)C(=O)c2ccncc2)OCc2ccccc2-c2c(n(C)c3ccccc23)C1=O", "max response": "0.39%"}, {"smiles": "N#Cc1cccc(NC(=O)c2cc(C3CCCCN3C(=O)CCc3ccccc3)on2)c1", "note": "(configuration not stated)", "max response": "-3.06%"}, {"smiles": "COc1ccc(Br)cc1/C=N/Nc1ccc(S(=O)(=O)Nc2ccccc2C(=O)O)cc1[N+](=O)[O-]", "max response": "-15.6%"}, {"smiles": "Cc1ccnc(SC2CC(=O)N(c3ccccc3)C2=O)n1", "note": "(configuration not stated)", "max response": "-1.33%"}, {"smiles": "CCCOc1ccc(F)cc1-c1cc(C(=O)Nc2ccc(F)cc2)[nH]n1", "max response": "0.345%"}, {"smiles": "CCC(c1nnnn1-c1ccc2c(c1)OCCO2)N1CCN(c2ccc(C(F)(F)F)cn2)CC1", "note": "(configuration not stated)", "max response": "-0.412%"}, {"smiles": "CC1=C/C(=N\\OS(=O)(=O)c2ccccc2)C=CC1=O", "max response": "-78.8% (active)"}, {"smiles": "Clc1cccc(Cc2c(-c3cccc(Cl)c3)nc3ccc(Cl)cn23)c1", "max response": "-3.6%"}, {"smiles": "COc1ccc(Br)cc1/C=N/NC(=O)c1cccc(S(=O)(=O)N2CCOCC2)c1", "max response": "-4.11%"}, {"smiles": "Cc1cccc(-c2cnc(C(O)c3cc(C)cc(C)c3)[nH]2)c1", "note": "(configuration not stated)", "max response": "0.164%"}, {"smiles": "COc1cc2c(C(=O)O)c(C)n(C)c2c2ccccc12", "max response": "-2.64%"}, {"smiles": "O=[N+]([O-])c1cc(S(=O)(=O)Nc2cccc(Cl)c2)ccc1N=Nc1c(O)[nH]c2ccccc12", "max response": "-75.5% (active)"}, {"smiles": "CC(C)(C)C1CCC(=O)N2CCC[C@]2(c2ccccc2)C1", "note": "(some centres not stated)", "max response": "-0.325%"}, {"smiles": "CCc1nc2c(OCc3ccc(C(F)(F)F)cc3)cccn2c1N(C)C(=O)CC(C)C", "max response": "9.67%"}, {"smiles": "Oc1[nH]c2ccccc2c1N=Nc1c(F)c(F)c(F)c(F)c1F", "max response": "1.14%"}, {"smiles": "CC1(C(=O)NS(=O)(=O)c2ccccc2)CCN1C(=O)C1CCCCC1", "note": "(configuration not stated)", "max response": "0.69%"}, {"smiles": "COc1ccc(C(=O)Nc2ccccc2C(=O)N/N=C/c2ccc(O)c(OC)c2)cc1", "max response": "-50.7% (active)"}, {"smiles": "CCOC(=O)[C@H]1Nc2ccc(Cl)cc2[C@@H]2[C@H]1C1CC(c3ccccc31)N2C(=O)OCc1ccccc1", "note": "(some centres not stated)", "max response": "19.9%"}, {"smiles": "Cc1ccccc1-c1nc(NC(C)C)nc2cc(-c3ccccc3)sc12", "max response": "8.32%"}, {"smiles": "COC(=O)c1ccc2nc(-c3ccc(OC)c(OC)c3)c(Cc3ccccc3)n2c1", "max response": "-1.07%"}, {"smiles": "CC(C)(C)C1C/C(=C/c2ccco2)C(=O)/C(=C/c2ccco2)C1", "note": "(configuration not stated)", "max response": "-12.4%"}, {"smiles": "Cc1ccc(C(=O)Nc2ccc3c(c2)OCO3)cc1S(=O)(=O)N1CCCCC1", "max response": "0.934%"}, {"smiles": "COC(=O)c1ccc2nc(C3CCCCC3)c(Cc3cccc(F)c3)n2c1", "max response": "-0.596%"}, {"smiles": "Nc1ncnc2c1ncn2[C@@H]1O[C@H](C(=O)N2CCCN(Cc3ccccc3F)CC2)[C@@H](O)[C@H]1O", "max response": "1.03%"}, {"smiles": "O=C(CCCN1C(=O)/C(=C/c2ccccc2)SC1=S)Nc1ccc(O)cc1", "max response": "0.839%"}, {"smiles": "CCOC(=O)C(C(=O)c1ccccc1)C(c1ccccc1)c1nccc2ccccc12", "note": "(configuration not stated)", "max response": "-6.07%"}, {"smiles": "C=CC(=O)Nc1ccc(Nc2ccnc(Nc3ccc(N4CCN(C)CC4)cc3)n2)cc1", "max response": "-68.9% (active)"}, {"smiles": "Cc1cc2nc(-c3ccco3)c(Cc3cccc(F)c3)n2c(C)c1Br", "max response": "-66.2% (active)"}, {"smiles": "CC(C)CNC(=O)C1(C)CCCN1C(=O)CSc1ccccc1", "note": "(configuration not stated)", "max response": "-2.54%"}, {"smiles": "CCOC(=O)C(Sc1ncc(C#N)c(N)n1)C(C)C", "note": "(configuration not stated)", "max response": "-50.3% (active)"}, {"smiles": "COc1ccc(NC(=O)C2Cc3c(-c4ccc5c(c4)OCO5)ccnc3O2)cn1", "note": "(configuration not stated)", "max response": "-13.8%"}, {"smiles": "CCNC(=O)C1(C)CCCN(Cc2noc(-c3ccccc3OC)n2)C1", "note": "(configuration not stated)", "max response": "-0.357%"}, {"smiles": "COc1cccc(NC(=O)CN(C)C(=O)c2cc(Cl)nc3ccccc23)c1", "max response": "0.592%"}, {"smiles": "CC(=O)c1cccc(-c2cnc3c(NC=O)cc(-c4ccc(N5CCN(C)CC5)cc4)cn23)c1", "max response": "-0.912%"}, {"smiles": "CCN1CCCC1CNC(=O)c1ccc2c(c1)NC(=O)/C(=C\\c1ccccc1F)S2", "note": "(configuration not stated)", "max response": "-0.909%"}, {"smiles": "COC(=O)[C@]12CCCCC=C1N(Cc1ccccc1)C(=O)[C@H](CC(=O)NCc1ccc(C)o1)C2", "max response": "-16.1%"}, {"smiles": "COc1cc(/C=C2/C(=O)NN(c3cccc(Cl)c3)C2=O)cc(Br)c1O", "max response": "-54.1% (active)"}, {"smiles": "CCOC(=O)c1ccc2c(c1)nc(C)n2CC", "max response": "0.903%"}, {"smiles": "CC(C)NC(=O)Nc1ccc2c(c1)C(=O)N([C@H](C)CO)C[C@H](C)[C@@H](CN(C)Cc1ccc(C(F)(F)F)cc1)OCCCC[C@@H](C)O2", "max response": "10.4%"}, {"smiles": "O=C(Nc1ccccc1)C1CCN(C(=O)c2ccc(Br)cc2)CC1", "max response": "-5.42%"}, {"smiles": "CCc1nc2ccc(C(=O)NC3CCN(Cc4ccccc4)CC3)cn2c1N(CC)CCOC", "max response": "-1.84%"}, {"smiles": "O=C1c2cccnc2C(=O)N1Cc1cccs1", "max response": "0.461%"}, {"smiles": "N#Cc1ccc(/C=C2\\CCn3c2nc2cc(C(=O)O)ccc2c3=O)cc1", "max response": "-10.5%"}, {"smiles": "CCOC(=O)COc1nc(C)cc(C(F)(F)F)c1C#N", "max response": "3.55%"}, {"smiles": "O=C(/C=C(O)/C=C/c1ccc(O)cc1)/C=C/c1ccc(O)cc1", "max response": "-59.8% (active)"}, {"smiles": "COCCN1C=C2C(=O)C(C)(OC(=O)C3CCCC3)C(=O)C=C2C=C1c1ccsc1", "note": "(configuration not stated)", "max response": "-2.59%"}, {"smiles": "CCOC(=O)C1(C)CCCN(C(=O)c2ccc(F)c(Cl)c2)C1", "note": "(configuration not stated)", "max response": "-14.5%"}, {"smiles": "S=c1[nH]nc(-c2cc(-c3ccsc3)n[nH]2)n1-c1ccccc1", "max response": "-10.2%"}, {"smiles": "CC(=O)c1ccc(-c2cnc3c(NC=O)cc(-c4cccc(NS(C)(=O)=O)c4)cn23)cc1", "max response": "-83.7% (active)"}, {"smiles": "COc1cc(NC(=O)COc2ccccc2Cl)ccc1NC(=O)C(C)C", "max response": "-11.3%"}, {"smiles": "COc1ccc(S(=O)(=O)c2c[nH]c(=S)[nH]c2=O)cc1Cl", "max response": "-71.5% (active)"}, {"smiles": "O=C(NCc1ccc(F)cc1)c1cc(C2CCCCN2C(=O)c2cccs2)on1", "note": "(configuration not stated)", "max response": "-3.15%"}, {"smiles": "O=C(/C=C/c1ccc2c(c1)OCCO2)c1ccc(O)cc1", "max response": "-20.1%"}, {"smiles": "O=C1CCCC(O)=C1N=Nc1ccc2ncsc2c1", "max response": "-66.1% (active)"}, {"smiles": "O=C(c1ccc(C(F)(F)F)cc1)N1CCC(=O)N([C@H](COCc2ccccc2)Cc2ccccc2)CC1", "max response": "5.29%"}]}]}
